How the values were obtained:
Assay in all cases: yeast three-hybrid, YBZ-1, SC-Leu-His + 0.5 mM 3-AT, 4 days
Conditions in all cases: tags: N-Gal4 AD-HA kept; label: inside an RPR1-promoter hybrid RNA with tandem MS2 sites; ssRNA
[1] = target: PUM1 PUF domain R4-WGK (Homo sapiens, UniProt Q14671 828-1176, N971W;H972G;Q975K)
In short: (§1)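 The interaction score is the logarithmic change in variant frequency from input to selection. It uses log2, with a pseudocount of 1 for absent variants, and frequencies came from PCR-amplified, Illumina-sequenced repeat regions. The libraries were Pumilio-1 PUF domains randomized at the three base-contacting residues per repeat, co-expressed with matching RNA elements in strain YBZ-1 (LexA–MS2 coat fusion, HIS3 reporter). Plating lasted four days on SC-Leu (input) or SC-Leu-His + 0.5 mM 3-AT (selection).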

[2] = target: PUM1 PUF domain R5-RFF (Homo sapiens, UniProt Q14671 828-1176, C1007R;R1008F;Q1011F)
In short: as §1

[3] = target: PUM1 PUF domain R2-LWG (Homo sapiens, UniProt Q14671 828-1176, N899L;Y900W;Q903G)
In short: as §1

[4] = target: PUM1 PUF domain R3-VYG (Homo sapiens, UniProt Q14671 828-1176, C935V;R936Y;Q939G)
In short: as §1

[5] = target: PUM1 PUF domain R5-RRQ (Homo sapiens, UniProt Q14671 828-1176, C1007R)
In short: as §1

[6] = target: T1, PUM1 PUF domain R6-TWR (Homo sapiens, UniProt Q14671 828-1176, N1043T;Y1044W;Q1047R)
T1 sequence: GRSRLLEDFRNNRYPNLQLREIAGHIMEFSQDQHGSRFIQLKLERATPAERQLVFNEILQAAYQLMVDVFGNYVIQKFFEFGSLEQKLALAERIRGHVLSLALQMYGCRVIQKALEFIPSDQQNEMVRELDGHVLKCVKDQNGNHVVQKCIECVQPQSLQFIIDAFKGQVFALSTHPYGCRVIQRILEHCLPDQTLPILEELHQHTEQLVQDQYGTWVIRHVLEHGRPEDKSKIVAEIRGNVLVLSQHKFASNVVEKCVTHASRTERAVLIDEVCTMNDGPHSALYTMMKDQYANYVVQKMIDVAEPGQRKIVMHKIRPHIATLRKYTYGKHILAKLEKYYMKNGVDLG
In short: as §1

[7] = target: PUM1 PUF domain R3-MRR (Homo sapiens, UniProt Q14671 828-1176, C935M;Q939R)
In short: as §1

[8] = target: PUM1 PUF domain R7-RFW (Homo sapiens, UniProt Q14671 828-1176, S1079R;N1080F;E1083W)
In short: as §1

[9] = target: PUM1 PUF domain R7-RGR (Homo sapiens, UniProt Q14671 828-1176, S1079R;N1080G;E1083R)
In short: as §1

[10] = target: PUM1 PUF domain R5-QLV (Homo sapiens, UniProt Q14671 828-1176, C1007Q;R1008L;Q1011V)
In short: as §1

**Q.** How did the binding signal [1] turn out when “GGCUAGAACUAGUGGAUCCCCCGGCGCCCGGCGGCUCGAGCCCGGGUAAGUGUACAUAGUCUGCAUGCCGCCGGGCGCCAUGCCUGCAGGUCGACUCUAGAAAACAUG” was run?
**A.** 3.57 log2 enrichment (interaction score)

**Q.** How did the binding signal [2] turn out when “GGCUAGAACUAGUGGAUCCCCCGGCGCCCGGCGGCUCGAGCCCGGGUAAGUGUAAAUAGUCUGCAUGCCGCCGGGCGCCAUGCCUGCAGGUCGACUCUAGAAAACAUG” was run?
**A.** 1.95 log2 enrichment (interaction score)

**Q.** And the binding signal [1]?
**A.** 1.16 log2 enrichment (interaction score)

**Q.** And the binding signal [3]?
**A.** 1.91 log2 enrichment (interaction score)

**Q.** What about the binding signal [4] of the same sequence?
**A.** 3.51 log2 enrichment (interaction score)

**Q.** And the binding signal [5]?
**A.** 3.35 log2 enrichment (interaction score)

**Q.** What about the binding signal [6] of the same sequence?
**A.** 7.84 log2 enrichment (interaction score)

**Q.** And the binding signal [7]?
**A.** 0.71 log2 enrichment (interaction score)

**Q.** “GGCUAGAACUAGUGGAUCCCCCGGCGCCCGGCGGCUCGAGCCCGGGUAAGUGUAUAUAGUCUGCAUGCCGCCGGGCGCCAUGCCUGCAGGUCGACUCUAGAAAACAUG” was tested. Which binding signal [1] did it give?
**A.** 3.03 log2 enrichment (interaction score)

**Q.** How did the binding signal [8] turn out when “GGCUAGAACUAGUGGAUCCCCCGGCGCCCGGCGGCUCGAGCCCGGGUAAGUAUAAAUAGUCUGCAUGCCGCCGGGCGCCAUGCCUGCAGGUCGACUCUAGAAAACAUG” was run?
**A.** 2.69 log2 enrichment (interaction score)

**Q.** How did the binding signal [3] turn out when “GGCUAGAACUAGUGGAUCCCCCGGCGCCCGGCGGCUCGAGCCCGGGUAAGUGUAAAAAGUCUGCAUGCCGCCGGGCGCCAUGCCUGCAGGUCGACUCUAGAAAACAUG” was run?
**A.** 8 log2 enrichment (interaction score)

**Q.** For “GGCUAGAACUAGUGGAUCCCCCGGCGCCCGGCGGCUCGAGCCCGGGUAAGUUUAAAUAGUCUGCAUGCCGCCGGGCGCCAUGCCUGCAGGUCGACUCUAGAAAACAUG”, which binding signal [9] is on record?
**A.** 6.1 log2 enrichment (interaction score)

**Q.** “GGCUAGAACUAGUGGAUCCCCCGGCGCCCGGCGGCUCGAGCCCGGGUAAGUGUCAAUAGUCUGCAUGCCGCCGGGCGCCAUGCCUGCAGGUCGACUCUAGAAAACAUG” was tested. Which binding signal [2] did it give?
**A.** 2.99 log2 enrichment (interaction score)

**Q.** And the binding signal [5]?
**A.** 4.75 log2 enrichment (interaction score)

**Q.** With “GGCUAGAACUAGUGGAUCCCCCGGCGCCCGGCGGCUCGAGCCCGGGUAAGUGCAAAUAGUCUGCAUGCCGCCGGGCGCCAUGCCUGCAGGUCGACUCUAGAAAACAUG” as the sequence, how does the binding signal [6] read?
**A.** 5.67 log2 enrichment (interaction score)

**Q.** What does the source list for “GGCUAGAACUAGUGGAUCCCCCGGCGCCCGGCGGCUCGAGCCCGGGUAAGUCUAAAUAGUCUGCAUGCCGCCGGGCGCCAUGCCUGCAGGUCGACUCUAGAAAACAUG”?
**A.** binding signal [8]: 5.36 log2 enrichment (interaction score); binding signal [9]: 5.01 log2 enrichment (interaction score)

**Q.** Which binding signal [7] does the source give for “GGCUAGAACUAGUGGAUCCCCCGGCGCCCGGCGGCUCGAGCCCGGGUAAGUGUAACUAGUCUGCAUGCCGCCGGGCGCCAUGCCUGCAGGUCGACUCUAGAAAACAUG” here?
**A.** 0.49 log2 enrichment (interaction score)

**Q.** With “GGCUAGAACUAGUGGAUCCCCCGGCGCCCGGCGGCUCGAGCCCGGGUAAGUGUAAUUAGUCUGCAUGCCGCCGGGCGCCAUGCCUGCAGGUCGACUCUAGAAAACAUG” as the sequence, how does the binding signal [4] read?
**A.** 2.46 log2 enrichment (interaction score)

**Q.** What about the binding signal [7] of the same sequence?
**A.** 3.08 log2 enrichment (interaction score)

**Q.** With “GGCUAGAACUAGUGGAUCCCCCGGCGCCCGGCGGCUCGAGCCCGGGUAAGUGUAAAGAGUCUGCAUGCCGCCGGGCGCCAUGCCUGCAGGUCGACUCUAGAAAACAUG” as the sequence, how does the binding signal [3] read?
**A.** 3.16 log2 enrichment (interaction score)

**Q.** For “GGCUAGAACUAGUGGAUCCCCCGGCGCCCGGCGGCUCGAGCCCGGGUAAGUGUGAAUAGUCUGCAUGCCGCCGGGCGCCAUGCCUGCAGGUCGACUCUAGAAAACAUG”, which binding signal [10] is on record?
**A.** 2.52 log2 enrichment (interaction score)

**Q.** And the binding signal [5]?
**A.** 1.79 log2 enrichment (interaction score)

**Q.** With “GGCUAGAACUAGUGGAUCCCCCGGCGCCCGGCGGCUCGAGCCCGGGUAAGUGUAAGUAGUCUGCAUGCCGCCGGGCGCCAUGCCUGCAGGUCGACUCUAGAAAACAUG” as the sequence, how does the binding signal [4] read?
**A.** 1.12 log2 enrichment (interaction score)

**Q.** And the binding signal [7]?
**A.** 4.82 log2 enrichment (interaction score)

Reference: publication PMC8384837, “Expanding the binding specificity for RNA recognition by a PUF domain”
